PubChem BioAssay

Assays:
PEG-3 [1] = biological target: PEG-3 (UniProt Q6IN02); assay: inhibition of PEG-3 promoter-driven reporter – cell-based, HeLa, luciferase, CREF/GAPDH counter-screen panel, dose response (AID 624167); settings: CREF/GAPDH counter-screens; HeLa PEG-Prom luciferase reporter, overnight, run 1, dose range 1, at 100 µM (top of the series) unless noted
PEG-3 [2] = biological target: PEG-3 (UniProt Q6IN02); assay: as above; settings: CREF/GAPDH counter-screens; HeLa PEG-Prom luciferase reporter, overnight, run 2, dose range 1, at 100 µM (top of the series) unless noted
[3] = biological target: Tumor necrosis factor receptor superfamily member 10B (Homo sapiens) (UniProt O14763); assay: viability loss of caspase-8 NB7 cells with TRAIL – with/without TRAIL, luminescence panel, confirmation (AID 651596); settings: NB7 neuroblastoma + caspase-8, TRAIL sensitization, NB7 Caspase-8, with TRAIL, mean of runs, at 10 µM, stronger effect = higher value
[4] = as above; settings: NB7 neuroblastoma + caspase-8, without TRAIL, NB7 Caspase-8, without TRAIL, mean of runs, at 10 µM
[5] = NFkB reporter suppression in cystic fibrosis bronchial cells – cell-based, uHTS hits, panel, cytotoxicity readout, dose response (AID 624344); settings: CF bronchial epithelial cells, PAF-induced NFkB reporter inhibition, with PAF, run 1; at 79 µM (top of the series) unless noted
[6] = as above; settings: CF bronchial epithelial cells, PAF-induced NFkB reporter inhibition, with PAF, run 2; at 79 µM (top of the series) unless noted
Rat fibroblasts (CREF) [7] = assay: inhibition of PEG-3 promoter-driven reporter – cell-based, HeLa, luciferase, CREF/GAPDH counter-screen panel, dose response (AID 624167); settings: CREF/GAPDH counter-screens; run 1, dose range 1, at 100 µM (top of the series)
Rat fibroblasts (CREF) [8] = assay: as above; settings: CREF/GAPDH counter-screens; run 2, dose range 1, at 100 µM (top of the series)

PEG-3, sequence (Q6IN02 whole entry, looked up): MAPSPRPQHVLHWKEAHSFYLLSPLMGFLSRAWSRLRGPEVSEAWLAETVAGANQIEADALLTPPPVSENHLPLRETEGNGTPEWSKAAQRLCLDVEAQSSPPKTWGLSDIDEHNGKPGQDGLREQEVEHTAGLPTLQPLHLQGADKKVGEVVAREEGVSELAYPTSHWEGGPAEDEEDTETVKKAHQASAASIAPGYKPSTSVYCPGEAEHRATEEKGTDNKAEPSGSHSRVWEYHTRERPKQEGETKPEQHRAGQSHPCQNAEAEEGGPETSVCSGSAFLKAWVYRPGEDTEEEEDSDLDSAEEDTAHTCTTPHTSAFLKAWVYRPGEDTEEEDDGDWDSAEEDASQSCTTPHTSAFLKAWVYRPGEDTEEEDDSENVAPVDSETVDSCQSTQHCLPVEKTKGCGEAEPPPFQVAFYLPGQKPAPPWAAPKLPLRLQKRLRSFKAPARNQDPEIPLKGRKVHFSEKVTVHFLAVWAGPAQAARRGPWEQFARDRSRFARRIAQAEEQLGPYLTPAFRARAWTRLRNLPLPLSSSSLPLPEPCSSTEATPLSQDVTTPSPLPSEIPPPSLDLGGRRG
Tumor necrosis factor receptor superfamily member 10B (Homo sapiens), sequence (O14763 whole entry, looked up): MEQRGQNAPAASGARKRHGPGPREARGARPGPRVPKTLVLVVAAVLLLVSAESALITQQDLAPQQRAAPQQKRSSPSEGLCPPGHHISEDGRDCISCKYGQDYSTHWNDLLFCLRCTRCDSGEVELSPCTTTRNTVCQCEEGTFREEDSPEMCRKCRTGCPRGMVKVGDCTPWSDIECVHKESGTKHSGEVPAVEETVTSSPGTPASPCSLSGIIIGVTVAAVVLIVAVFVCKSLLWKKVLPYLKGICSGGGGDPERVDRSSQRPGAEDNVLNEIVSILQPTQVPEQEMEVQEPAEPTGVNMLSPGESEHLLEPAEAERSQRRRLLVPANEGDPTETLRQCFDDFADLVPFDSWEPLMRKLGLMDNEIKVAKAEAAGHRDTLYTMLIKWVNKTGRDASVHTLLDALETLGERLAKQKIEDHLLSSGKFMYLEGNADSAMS

What does the source list for N/C(=N\OC(=O)c1ccccc1)C(Cc1ccccc1)C(=O)NOC(=O)c1ccccc1 (stereo not drawn)?
inhibition (PEG-3 [1]): 97.4%; inhibition (PEG-3 [2]): 99.1%; activity [3]: 98%; activity [4]: 97.8%

What does the source list for CCc1nccn1C(=O)c1cnn2c(C(F)F)cc(-c3ccc(C)cc3)nc12?
inhibition (PEG-3 [1]): 99.1%; inhibition (PEG-3 [2]): 102%; inhibition [5]: 102%; inhibition [6]: 115%

With CCOc1cccc2sc(N(CCCN(C)C)C(=O)c3ccc(S(=O)(=O)N(C)Cc4ccccc4)cc3)nc12 as the compound, how does the inhibition (PEG-3 [1]) read?
Its inhibition is 99.3%.

What about the inhibition (PEG-3 [2]) of the same compound?
Its inhibition is 101%.

And the activity [3]?
The activity was 28.6%.

And the activity [4]?
The activity was -0.65%.

With Cc1cnc(NC(=O)C2CC(=O)N(c3cccc(Cl)c3)C2)s1 (stereo not drawn) as the compound, how does the inhibition (PEG-3 [1]) read?
Its inhibition is 97.7%.

And the inhibition (PEG-3 [2])?
The inhibition was 87.8%.

And the inhibition [5]?
The inhibition was 94.9%.

What about the inhibition [6] of the same compound?
Its inhibition is 116%.

With CCN1CCN(c2ccc(S(=O)(=O)N3CCOCC3)cc2NC(=O)/C=C/c2ccc([N+](=O)[O-])cc2)CC1 as the compound, how does the inhibition (PEG-3 [1]) read?
Its inhibition is 100%.

And the inhibition (PEG-3 [2])?
The inhibition was 89.1%.

And the activity [3]?
Its activity is 50.9%.

And the activity [4]?
The activity was 62.1%.

With CC1CCCCN1S(=O)(=O)c1ccc(C(=O)N(CCCN(C)C)c2nc3ccc(Br)cc3s2)cc1 (stereo not drawn) as the compound, how does the inhibition (PEG-3 [1]) read?
The inhibition was 102%.

And the inhibition (PEG-3 [2])?
Its inhibition is 102%.

What about the activity [3] of the same compound?
Its activity is 22.4%.

What about the activity [4] of the same compound?
Its activity is 17.7%.

For CC(/C=C/c1ccccc1)=N/NC(=O)c1cc([N+](=O)[O-])cc([N+](=O)[O-])c1, which inhibition (PEG-3 [1]) is on record?
Its inhibition is 94.6%.

What about the inhibition (PEG-3 [2]) of the same compound?
Its inhibition is 86.3%.

What about the inhibition (Rat fibroblasts (CREF) [7]) of the same compound?
The inhibition was 47.1%.

And the activity [3]?
The activity was 21.2%.

And the activity [4]?
Its activity is 30.8%.

For CC1(C)Oc2cc3oc(-c4cc(O)cc(O)c4)cc3cc2CC1O (stereo not drawn), which inhibition (PEG-3 [1]) is on record?
Its inhibition is 93.6%.

What about the inhibition (PEG-3 [2]) of the same compound?
The inhibition was 94.6%.

And the activity [3]?
Its activity is 81.8%.

What about the activity [4] of the same compound?
Its activity is 75.9%.

For Cc1cc(C(=O)COC(=O)c2ccccc2Br)c(C)n1CC1CCCO1 (stereo not drawn), which inhibition (PEG-3 [1]) is on record?
Its inhibition is 95.8%.

And the inhibition (PEG-3 [2])?
The inhibition was 85.4%.

And the activity [3]?
The activity was 68.1%.

What about the activity [4] of the same compound?
The activity was 74.3%.

With Cc1ccc2sc(N(CCCN(C)C)C(=O)c3ccc(S(=O)(=O)N4CCc5ccccc5C4)cc3)nc2c1C as the compound, how does the inhibition (PEG-3 [1]) read?
Its inhibition is 82.2%.

What about the inhibition (PEG-3 [2]) of the same compound?
The inhibition was 74.5%.

What about the activity [3] of the same compound?
Its activity is 75%.

What about the activity [4] of the same compound?
Its activity is 87%.

What does the source list for COc1ccc(C(C(=O)NCC2CCCO2)N(Cc2cccs2)C(=O)c2snc(C(N)=O)c2N)cc1 (stereo not drawn)?
inhibition (PEG-3 [1]): 47.8%; inhibition (PEG-3 [2]): 28.4%; inhibition [5]: 109%; inhibition [6]: 101%

For Cc1cccc(-n2ncc3c(N(C)C4CCCCC4)ncnc32)c1, which inhibition (PEG-3 [1]) is on record?
Its inhibition is 89%.

What about the inhibition (PEG-3 [2]) of the same compound?
The inhibition was 91.4%.

What about the activity [3] of the same compound?
The activity was 89.4%.

And the activity [4]?
The activity was 88%.

Which inhibition (PEG-3 [1]) does the source give for FC(F)Sc1ccc(NC(=S)NC(c2ccccc2)c2ccccc2)cc1 here?
Its inhibition is 99.8%.

And the inhibition (PEG-3 [2])?
Its inhibition is 96.5%.

What about the inhibition [5] of the same compound?
Its inhibition is 116%.

What about the inhibition [6] of the same compound?
Its inhibition is 103%.

Which results are given for CCCC(=O)N1CCCC(c2cc(C(=O)Nc3ccccc3)no2)C1 (stereo not drawn)?
inhibition (PEG-3 [1]): 85.5%; inhibition (PEG-3 [2]): 90.8%; activity [3]: 52.6%; activity [4]: 37.5%

Which results are given for C=C1CC2(OC1=O)c1ccccc1CCc1ccccc12?
inhibition (PEG-3 [1]): 102%; inhibition (PEG-3 [2]): 101%; inhibition (Rat fibroblasts (CREF) [7]): 95.7%; inhibition (Rat fibroblasts (CREF) [8]): 97.7%; activity [3]: 97.2%; activity [4]: 99.3%

With COc1nc(N)c(C#N)c(-c2ccc(N(C)CCC#N)cc2)c1C#N as the compound, how does the inhibition (PEG-3 [1]) read?
The inhibition was 52.9%.

And the inhibition (PEG-3 [2])?
The inhibition was 53%.

And the inhibition [5]?
The inhibition was 97.1% [at 39.5 µM].

What about the inhibition [6] of the same compound?
Its inhibition is 84.4% [at 39.5 µM].

With CN1OC[C@@H]2CN[C@H](c3ccc(-c4cc5ccccc5o4)cc3)C[C@@H]21 as the compound, how does the inhibition (PEG-3 [1]) read?
Its inhibition is 98%.

What about the inhibition (PEG-3 [2]) of the same compound?
The inhibition was 101%.

What about the activity [3] of the same compound?
Its activity is 90.1%.

And the activity [4]?
The activity was 90.9%.

For O=C(CCl)Nc1cccc(-c2cnc3ccccc3n2)c1, which inhibition (PEG-3 [1]) is on record?
The inhibition was 101%.

And the inhibition (PEG-3 [2])?
The inhibition was 98.6%.

What about the activity [3] of the same compound?
Its activity is 99.3%.

What about the activity [4] of the same compound?
Its activity is 99.2%.

With CN(C)c1ccc(C(C(=O)NCc2ccccc2)N(Cc2ccco2)C(=O)c2snc(C(N)=O)c2N)cc1 (stereo not drawn) as the compound, how does the inhibition (PEG-3 [1]) read?
The inhibition was 21.1%.

What about the inhibition (PEG-3 [2]) of the same compound?
Its inhibition is 29.3%.

And the inhibition [5]?
The inhibition was 109%.

What about the inhibition [6] of the same compound?
Its inhibition is 104%.

For Cc1cc(C)c2sc(N(CCCN(C)C)C(=O)c3ccc(S(=O)(=O)N(C)C4CCCCC4)cc3)nc2c1, which inhibition (PEG-3 [1]) is on record?
Its inhibition is 98.8%.

And the inhibition (PEG-3 [2])?
Its inhibition is 101%.

And the activity [3]?
The activity was 17.8%.

And the activity [4]?
Its activity is 4.92%.
